An excerpt weighted towards active compounds, which were near 21% of everything screened.
HCV inh: qHTS Assay for Inhibitors of Hepatitis C Virus (HCV); Potency, µM (top dose mostly 41.8 µM), without a hit: at the highest dose activity change, negative = inhibition, most hits filed as inhibitors; AID 651820, 2012; 3.4% of 340,000 active; Huh7.5.1 HCVcc-Cre infection, luciferase reporter, 44 h; note: potency is the fitted concentration of half-maximal effect; % is set by controls: 0 for no effect and ±100 for the full control effect
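After 44 h co-culture of compound, cells and HCVcc-Cre (~0.5 moi), substrate is added for 15 min at room temperature and luciferase measured over 15 sec. Cells were seeded at 1,000/well and pre-cultured 4 h.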
CHX counter: Cycloheximide Counterscreen for Small Molecule Inhibitors of Shiga Toxin; 12% of 300,000 active; cell reporter, cycloheximide protein synthesis inhibition counterscreen; max response, %; AID 2314, 2010; in the data active = max response mostly above about 13%, no sharp cut-off; inactive = mostly below about 14%; note: read at 38.3 µM for the half of the compounds with a filed dose; 0% is about no effect
Pf growth 48h: Primary qHTS for delayed death inhibitors of the malarial parasite plastid, 48 hour incubation; 5.9% of 310,000 active; Potency, µM (doses to about 28.7 µM), without a hit: at the top dose activity change, negative = inhibition, hits mostly inhibitors; P. falciparum luciferase growth in erythrocytes, 48 h; note: potency is the fitted concentration of half-maximal effect; % is set by controls: 0 for no effect and ±100 for the full control effect
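A one-generation exposure of luciferase-tagged malaria parasites in RPMI 1640/Albumax erythrocyte culture, 37 C and 5% CO2. Inhibition is inferred from decreased luminescence after adding detection reagent.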
AMA1 RON2 block: qHTS for Inhibitors of AMA1-RON; Towards Development of Antimalarial Drug Lead: Primary Screen; AlphaScreen AMA1-biotinylated RON2 peptide binding; 0.2% of 360,000 active; Plasmodium falciparum AMA1 (3D7) - RON2 peptide interaction; Potency, µM (series often up to 58.2 µM), for the others: at the highest dose activity change, negative = inhibition, usual class: inhibitors;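 note: potency is the fitted concentration of half-maximal effect; 0% = vehicle wells and -100% = peptide control; nearly all actives have a fitted effect of over 45% in size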
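AMA1 (3D7) with his tag at 25 nM final met compounds first, then biotinylated RON2 peptide at 25 nM; detection used donor plus acceptor beads, 10 µg/mL apiece, read by AlphaScreen after 30 min at room temperature.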
Pf growth 96h: Primary qHTS for delayed death inhibitors of the malarial parasite plastid, 96 hour incubation | P. falciparum luciferase reporter growth, 96 h | 6.9% of 320,000 active | Potency, µM (series often up to 28.7 µM), without a hit: at the top dose activity change, negative = inhibition, most hits filed as inhibitors | AID 504834, 2011; note: potency is the fitted concentration of half-maximal effect; % is set by controls: 0 for no effect and ±100 for the full control effect
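Erythrocytes infected with luciferase-expressing P. falciparum were dispensed at 2% hematocrit and 0.05% parasitemia (final), then incubated with compounds 96 hours at 37 C in 5% CO2. Luminescence after detection reagent addition reported growth.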
Shiga inhibitor: A qHTS for Small Molecule Inhibitors of Shiga Toxin. Vero cells, Shiga toxin protein synthesis inhibition reporter. inhibition, % at 38.7 µM. 9.2% of 290,000 active. AID 2315, 2010; in the data active = inhibition mostly above about 28%, no sharp cut-off; inactive = mostly below about 43%; note: 0% is about no effect
* hit, by the source's call; ? = inconclusive; . = no result shown; [ ] = remark or other dose. Unless noted, calls come from the whole dose curve; as a rule, active = well fitted curve in the direction sought with a large enough effect; inconclusive = small, poorly fitted or top-dose-only effect, or another doubt; inactive = no such curve, though single readings can be large; an effect the other way counts as inactive or inconclusive.

SMILES | HCV inh | CHX counter | Pf growth 48h | AMA1 RON2 block | Pf growth 96h | Shiga inhibitor
Cc1ccccc1CN1CCN(c2nc3ccccc3s2)CC1 | ? | 51* | . | -3% | 155% | 63*
O=C(Nc1cc2ccccc2oc1=O)c1ccccc1 | -21% | 31* | 386% | 2% | 11% | 87*
COC(=O)N(C)C[C@H]1OCc2cn(nn2)CCCC(=O)N([C@@H](C)CO)C[C@@H]1C | . | . | . | 3% | . | .
COc1ccc(-c2cc3nc(C)cc(C)n3n2)cc1 | -3% | 35* | . | 3% | 268% | 48*
C/C(=N/N=C/c1ccccc1O)c1ccccc1O | 11% | 43* | 1%[0.00184 µM] | 52% | 250% | 89*
Cc1ccc(C)c(NC(=O)CN(C)C(=O)c2cc3ccccc3o2)c1 | 11% | 15 | 2.3µM* | -3% | 3.3µM* | 51
Clc1ccc(-c2nc(-c3ccccn3)no2)cc1Cl | 1% | 66* | -5% | 6% | 492% | 77*
CNC(=S)N/N=C/c1cccc(OCc2ccccc2F)c1 | ? | 27* | -16% | 44% | 20% | 52*
CCN(CC)S(=O)(=O)c1ccc(NC(=O)c2cccs2)cc1 | -21% | 16 | -12% | -11% | ? | 1
C[C@@H]1CN([C@H](C)CO)C(=O)c2cc(C#Cc3ccccc3F)cnc2O[C@@H]1CN(C)S(=O)(=O)c1ccccc1F | . | . | . | 18% | . | .
CCCCNC(=O)Cn1c(=O)oc2cc(S(=O)(=O)N3CC(C)CC(C)C3)ccc21 (stereo unspecified) | -26% | -4 | . | 3% | 6.6µM* | -18
COc1cc(CC(=O)N2CCN(C(=O)C3CCCO3)CC2)cc(OC)c1OC (stereo unspecified) | 8% | . | . | -9% | . | .
Cc1c(C(=O)NNC(=S)NCc2ccc(Cl)cc2)oc2ccccc12 | -6% | 6 | -1% | 25% | -14% | 4
Cc1ccc(NC(=O)C2C3/C=C\CCCCC32)cc1C (stereo unspecified) | 23% | 37* | 15% | -12% | 34% | 130
CCc1nc2ccc(C(=O)Nc3cccc(OC)c3)cn2c1N(CC)CCN(C)C | . | . | . | 0% | . | .
O=C(c1cc(COc2c(F)cccc2F)on1)N1CCc2ccccc2C1 | 8% | 10 | 8% | 5% | ? | 52*
Cc1ccc(NS(=O)(=O)c2ccc(-c3coc(C)n3)cc2)c(Cl)c1 | . | . | . | -3% | . | .
Cc1ccc2oc(=O)c3cc(C(=O)NCCCN4CCCCCC4)sc3c2c1 | ? | -6 | ? | 4% | 43% | 1
Cc1cc(NC(=O)CCc2ccccc2)c([N+](=O)[O-])cc1C | -22% | 36* | 32% | -10% | 0% | -2
CCN(CC(=O)Nc1ccc(NC(C)=O)cc1)C(=O)C1(c2ccc(Cl)cc2)CCC1 | . | . | . | 1% | . | .
CN1CCN(c2ccccc2NC(=O)c2ccc(-c3cccc(Cl)c3)o2)CC1 | ? | -4 | ? | ? | -16% | -1
COc1ccc(CN2CCN(Cc3ccc4cc(F)ccc4n3)CC2CCO)c(C)c1C (stereo unspecified) | ? | -3 | ? | 0% | ? | -10
Fc1ccc(/C=N/Nc2ncnc3nc[nH]c23)cc1F | 1%[8.37 µM] | 73* | ? | 43% | 9.3µM* | 99*
CCOC(=O)c1c(NC(=S)Nc2ccccc2)sc2c1CCCCC2 | ? | -2 | 4% | 9% | 72% | 9
O=C(NCc1nnc(SCC(=O)N2CCCC2)o1)c1c(F)cccc1F | 12% | -2 | -3% | 2% | 20% | -3
Cn1cc([N+](=O)[O-])c(C(=O)NCc2cc3ccccc3[nH]2)n1 | 3% | -3 | -4% | 3% | -11% | 16
CCOC(=O)c1c(CN2CCOCC2)n(-c2ccccc2)c2cc(Br)c(O)cc12 | -7% | 2 | 1.7µM* | 4% | 1.9µM* | -12
CC(=O)c1ccc(Oc2ccc(C(C)=O)cc2)cc1 | -8% | 17* | 135% | 22% | ? | 83
